“And” between values parts separate entries of the source, which are not always exact repeats. Equal values may be shown once. Inconclusive results are not listed. Entries that show only a call come without a potency. More than one record can exist for a structure, and the calls need not agree. The source made the active and inactive calls. Unless noted, the call rests on the fitted dose curve; in most records, active means well fitted curve in the direction sought with a large enough effect in the repeat runs; inconclusive means weak or mixed curves; inactive means no such curve, though single readings can be large; an effect the other way counts as inactive or inconclusive.
Experiments:
[1] = qHTS assay to identify small molecule antagonists of the sonic hedgehog signaling (Shh) pathway (AID 1259369; calls by dose curve; further: nearly all actives have a fitted effect of over 45% in size; further: potency means the concentration at half of the fitted maximal effect)
Procedure, shortened: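 Cells are plated and held 4hr at 37 C, compounds (DMSO) are pinned in, conditioned medium is added to stimulate the pathway, and after 24hr luciferase reagent is added for 30min before luminescence is read.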

[2] = molecular target: Estrogen receptor beta (Homo sapiens) (UniProt Q92731); assay: qHTS assay to identify small molecule agonists of the estrogen receptor beta (ER-beta) signaling pathway (AID 1259377; active means well fitted activation curve with a large enough effect in the signal ratio in the repeat runs, not every such curve was filed as active; the % refers to the signal ratio)
Procedure, shortened: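 ER-beta-UAS-bla HEK293T (GripTite) cells carrying a UAS-driven beta-lactamase reporter, in medium with 2% charcoal-stripped FBS, were exposed to compounds for 16 hr at 37C; LiveBLAzer B/G FRET substrate was then added and fluorescence read after 2 hours at room temperature.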

[3] = molecular target: Estrogen receptor beta (Homo sapiens) (UniProt Q92731); assay: qHTS assay to identify small molecule antagonists of the estrogen receptor beta (ER-beta) signaling pathway (AID 1259378; active means well fitted inhibition curve with a large enough effect in the signal ratio in the repeat runs, not every such curve was filed as active; the % refers to the signal ratio; further: potency means the concentration at half of the fitted maximal effect)
Procedure, shortened: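 ER-beta-UAS-bla HEK293T (GripTite) cells in 2% charcoal-stripped FBS medium were preincubated 6 hr at 37C, dosed with compound, then stimulated with 1 nM E2 (final) for 16 hr; beta-lactamase reporter read by B/G FRET fluorescence after 2 hr substrate loading.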

[4] = qHTS assay to identify small molecule agonists of the androgen receptor (AR) signaling pathway in the presence of an antagonist - cell viability counter screen (AID 1259379); further: nearly all actives have a fitted effect of over 25% in size; further: potency means the concentration at half of the fitted maximal effect
Procedure, shortened: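 Cytotoxicity is assessed by CellTiter-Fluor in MDA-kb2 cells carrying an MMTV-driven luciferase reporter. Cells receive 3.0uM nilutamide plus compounds at 15 concentrations and incubate 16 hr at 37C without CO2 before fluorescence reading.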

[5] = qHTS assay to identify small molecule agonists of the estrogen receptor beta (ER-beta) signaling pathway - cell viability counter screen (AID 1259380); further: nearly all actives have a fitted effect of over 30% in size; further: potency means the concentration at half of the fitted maximal effect
Procedure, shortened: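 Cytotoxicity is measured in parallel with the reporter screen: after 16 hr compound exposure at 37C and a 2 hr LiveBLAzer step, CellTiter-Glo is added to the same ER-beta-UAS-bla HEK293T wells and luminescence read after 30 min.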

[6] = qHTS assay to identify small molecule antagonists of the estrogen receptor beta (ER-beta) signaling pathway - cell viability counter screen (AID 1259382); further: nearly all actives have a fitted effect of over 55% in size; further: potency means the concentration at half of the fitted maximal effect
Procedure, shortened: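 Cytotoxicity counter screen multiplexed with the beta-lactamase antagonist assay: GripTite HEK293T ER-beta-bla cells were treated 16 hr with test chemicals in the presence of 1nM 17-beta-estradiol, and viability was measured by CellTiter-Glo.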

[7] = molecular target: Estrogen receptor (Homo sapiens) (UniProt P03372); assay: qHTS assay to identify small molecule agonists of the estrogen receptor alpha (ER-alpha) signaling pathway in the presence of an antagonist (AID 1259383; calls by dose curve; further: top concentration of the series differs between compounds; nearly all actives have a fitted effect of over 15% in size)
Procedure, shortened: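 Agonist-mode confirmation in the presence of the ER antagonist ICI-182,780 at 10.0nM final. Breast-derived VM7Luc4E2 reporter cells were exposed to compounds for 22hr, and ERE-driven luciferase was quantified by luminescence.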

[8] = qHTS assay to identify small molecule agonists or antagonists of the thyroid stimulating hormone receptor (TSHR) signaling pathway - wild type cell line counter screen (AID 1259384; calls by dose curve)
Procedure, shortened: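 Wild-type HEK293 cells were plated 18 h at 37 C/5% CO2, pin-dosed with compound plus Ro20-1724 medium, held 30 min at room temperature, then given cAMP-d2 and anti-cAMP-cryptate; fluorescence was read after 1 h. Fifteen concentrations, triplicate.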

[9] = molecular target: Thyrotropin receptor (Homo sapiens) (UniProt P16473); assay: qHTS assay to identify small molecule antagonists of the thyroid stimulating hormone receptor (TSHR) signaling pathway (AID 1259385; calls by dose curve; further: nearly all actives have a fitted effect of over 20% in size)
Procedure, shortened: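 TSHR-HEK293 cells were plated and held 18 h at 37C/5% CO2, then given compound plus Ro20-1724 and stimulated with TSH at 1.5 ng/mL final. After 30 min at room temperature, cAMP was detected with cAMP-d2/anti-cAMP-cryptate (1 h) by fluorescence.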

[10] = qHTS assay to identify small molecule agonists of the estrogen receptor alpha (ER-alpha) signaling pathway in the presence of an antagonist - cell viability counter screen (AID 1259386);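 further: cells exposed to compounds for 22 h at 37 °C before the viability read; nearly all actives have a fitted effect of over 30% in size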; further: potency means the concentration at half of the fitted maximal effect
Procedure, shortened: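 Cytotoxicity was measured in parallel with the ERE-luciferase agonist screen, in the same wells. The cells were VM7Luc4E2, which endogenously express ER-alpha, and treatment was with compounds plus 10.0nM ICI-182,780 for 22hr.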

[11] = molecular target: Progesterone receptor (Homo sapiens) (UniProt P06401); assay: qHTS assay to identify small molecule agonists of the progesterone receptor (PR) signaling pathway (AID 1346784; calls by dose curve; further: nearly all actives have a fitted effect of over 30% in size)
Procedure, shortened: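 PR-UAS-bla HEK 293T cells carrying a UAS-driven beta-lactamase reporter were seeded in medium with 2% charcoal-stripped FBS, preincubated 6 hr at 37C, then exposed to compounds in DMSO for 16 hr; agonism was read by LiveBLAzer B/G FRET fluorescence.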

[12] = molecular target: Progesterone receptor (Homo sapiens) (UniProt P06401); assay: qHTS assay to identify small molecule antagonists of the progesterone receptor (PR) signaling pathway (AID 1346795; active means well fitted inhibition curve with a large enough effect in the signal ratio in the repeat runs, not every such curve was filed as active; the % refers to the signal ratio)
Procedure, shortened: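 PR-UAS-bla HEK293T cells carrying a UAS-driven beta-lactamase reporter were plated in medium with 2% charcoal-stripped FBS and rested 6 hr at 37C. Compounds were added with 1 nM R5020 (final) for 16 hr, then FRET substrate loaded 2 hr at room temperature.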

[13] = qHTS assay to identify small molecule antagonists of the progesterone receptor (PR) signaling pathway - cell viability counter screen (AID 1346798); further: series mostly up to about 92 µM; nearly all actives have a fitted effect of over 50% in size
Procedure, shortened: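 PR-UAS-bla HEK293T cells in medium with 2% charcoal-stripped FBS were treated with compounds plus R5020 for 16 hr at 37C. Cell viability was then read by CellTiter-Glo luminescence after 30 min at room temperature in the same wells.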

[14] = qHTS assay to identify small molecule agonists of the progesterone receptor (PR) signaling pathway - cell viability counter screen (AID 1346799; calls by dose curve; further: nearly all actives have a fitted effect of over 45% in size; further: potency means the concentration at half of the fitted maximal effect)
Procedure, shortened: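 PR-UAS-bla HEK293T cells, 3,000 per well in medium with 2% charcoal-stripped FBS, were preincubated 6 hr at 37C, then exposed to compounds for 16 hr; viability was read as CellTiter-Glo luminescence after 30 min at room temperature.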

[15] = qHTS assay to identify small molecule antagonists of the TGF-beta/Smad signaling pathway - cell viability counter screen (AID 1346824); further: nearly all actives have a fitted effect of over 50% in size
Procedure, shortened: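 SBE-bla HEK 293T cells were plated overnight at 37 C, then given compounds in DMSO plus TGF-beta1 (added as 0.25 ng/mL solution) for 5 hr. After the bla read, CellTiter-Glo was added to the same wells and luminescence read after 30 min at room temperature.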

[16] = qHTS assay to identify small molecule agonists of the TGF-beta/Smad signaling pathway - cell viability counter screen (AID 1346829); further: top concentration of the series differs between compounds; nearly all actives have a fitted effect of over 45% in size
Procedure, shortened: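 HEK 293T SBE-bla line, 5 hr compound exposure at 37 C, multiplexed CellTiter-Glo viability read by luminescence.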

[17] = qHTS assay to identify small molecule agonists of the TGF-beta/Smad signaling pathway (AID 1346859; active means well fitted activation curve with a large enough effect in the signal ratio in the repeat runs, not every such curve was filed as active; the % refers to the signal ratio; further: series mostly up to about 77 µM)
Procedure, shortened: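 HEK 293T cells stably carrying a beta-lactamase reporter driven by the Smad binding element were seeded overnight, exposed to DMSO-dissolved compounds for 5 hr at 37 C, 5% CO2, then loaded with FRET substrate for 2 hr at room temperature.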

[18] = molecular target: Thyrotropin-releasing hormone receptor (Homo sapiens) (UniProt P34981); assay: qHTS assay to identify small molecule antagonists of the thyrotropin-releasing hormone receptor (TRHR) signaling pathway (AID 1346877; active means well fitted inhibition curve with a large enough effect in the repeat runs, not every such curve was filed as active; further: series mostly up to about 51 µM)
Procedure, shortened: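 Antagonism is measured as suppression of the calcium response to 1 nM TRH in TRHR-HEK293 cells that have been dye-loaded for 2 h at 37 °C after overnight plating. Each compound is tested at 15 concentrations in triplicate.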

[19] = molecular target: Thyrotropin-releasing hormone receptor (Homo sapiens) (UniProt P34981); assay: qHTS assay to identify small molecule agonists of the thyrotropin-releasing hormone receptor (TRHR) signaling pathway (AID 1346891; calls by dose curve; further: series mostly up to about 58 µM)
Procedure, shortened: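 TRHR-expressing HEK293 cells were plated 18 h at 37 °C/5% CO2, loaded with calcium dye 2 h at 37 °C, then given compound in DMSO; fluorescence was read kinetically for 3 min at 1 s intervals.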

[20] = molecular target: Androgen receptor (Homo sapiens) (UniProt P10275); assay: qHTS assay to identify small molecule agonists of the androgen receptor (AR) signaling pathway in the presence of an antagonist (AID 1259381; calls by dose curve; further: nearly all actives have a fitted effect of over 15% in size)
Procedure, shortened: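 Agonist-mode confirmation screen: human MDA-kb2 cells stably expressing luciferase under an MMTV promoter bearing AR and GR response elements, co-treated with 3.0uM nilutamide (final). Luminescence measured after 16hr compound incubation.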

Sequence of Progesterone receptor (Homo sapiens) (P06401 whole entry, looked up): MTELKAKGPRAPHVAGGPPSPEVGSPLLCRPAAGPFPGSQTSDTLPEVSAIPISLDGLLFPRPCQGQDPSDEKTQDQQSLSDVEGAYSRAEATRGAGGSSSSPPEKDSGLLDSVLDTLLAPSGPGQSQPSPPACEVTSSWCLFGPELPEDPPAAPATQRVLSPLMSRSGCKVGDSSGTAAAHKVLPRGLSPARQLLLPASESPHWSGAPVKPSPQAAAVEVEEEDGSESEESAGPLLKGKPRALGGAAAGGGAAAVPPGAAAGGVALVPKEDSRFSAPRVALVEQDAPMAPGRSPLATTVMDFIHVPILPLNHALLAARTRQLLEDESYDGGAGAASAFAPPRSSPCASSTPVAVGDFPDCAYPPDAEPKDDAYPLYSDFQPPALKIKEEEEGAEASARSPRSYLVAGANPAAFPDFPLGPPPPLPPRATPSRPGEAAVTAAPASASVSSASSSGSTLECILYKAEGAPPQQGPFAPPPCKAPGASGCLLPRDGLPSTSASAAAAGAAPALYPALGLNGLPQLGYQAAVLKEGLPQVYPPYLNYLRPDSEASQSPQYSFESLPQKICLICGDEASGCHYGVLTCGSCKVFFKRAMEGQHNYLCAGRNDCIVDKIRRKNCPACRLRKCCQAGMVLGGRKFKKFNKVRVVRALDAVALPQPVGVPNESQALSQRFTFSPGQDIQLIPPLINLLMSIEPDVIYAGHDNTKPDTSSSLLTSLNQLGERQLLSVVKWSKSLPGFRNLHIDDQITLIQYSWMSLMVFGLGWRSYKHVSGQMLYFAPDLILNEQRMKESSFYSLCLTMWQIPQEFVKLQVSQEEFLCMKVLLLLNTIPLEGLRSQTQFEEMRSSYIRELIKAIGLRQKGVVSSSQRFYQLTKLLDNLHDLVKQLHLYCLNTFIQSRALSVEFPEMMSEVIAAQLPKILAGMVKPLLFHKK
Sequence of Estrogen receptor (Homo sapiens) (P03372 whole entry, looked up): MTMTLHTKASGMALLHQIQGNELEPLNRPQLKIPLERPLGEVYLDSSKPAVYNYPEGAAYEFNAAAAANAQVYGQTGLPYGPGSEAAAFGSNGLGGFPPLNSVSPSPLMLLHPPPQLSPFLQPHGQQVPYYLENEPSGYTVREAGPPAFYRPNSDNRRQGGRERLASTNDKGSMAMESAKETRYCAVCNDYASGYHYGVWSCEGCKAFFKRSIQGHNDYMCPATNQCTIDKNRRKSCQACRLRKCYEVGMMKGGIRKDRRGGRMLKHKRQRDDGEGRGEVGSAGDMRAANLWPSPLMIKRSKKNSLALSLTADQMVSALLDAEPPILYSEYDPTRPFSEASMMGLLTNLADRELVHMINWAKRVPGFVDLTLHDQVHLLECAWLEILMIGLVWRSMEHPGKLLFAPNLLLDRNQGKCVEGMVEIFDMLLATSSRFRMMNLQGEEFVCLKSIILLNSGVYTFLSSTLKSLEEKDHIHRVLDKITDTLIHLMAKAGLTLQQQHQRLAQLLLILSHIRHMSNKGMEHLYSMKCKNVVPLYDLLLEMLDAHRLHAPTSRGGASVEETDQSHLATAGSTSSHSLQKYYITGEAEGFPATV
Sequence of Thyrotropin receptor (Homo sapiens) (P16473 whole entry, looked up): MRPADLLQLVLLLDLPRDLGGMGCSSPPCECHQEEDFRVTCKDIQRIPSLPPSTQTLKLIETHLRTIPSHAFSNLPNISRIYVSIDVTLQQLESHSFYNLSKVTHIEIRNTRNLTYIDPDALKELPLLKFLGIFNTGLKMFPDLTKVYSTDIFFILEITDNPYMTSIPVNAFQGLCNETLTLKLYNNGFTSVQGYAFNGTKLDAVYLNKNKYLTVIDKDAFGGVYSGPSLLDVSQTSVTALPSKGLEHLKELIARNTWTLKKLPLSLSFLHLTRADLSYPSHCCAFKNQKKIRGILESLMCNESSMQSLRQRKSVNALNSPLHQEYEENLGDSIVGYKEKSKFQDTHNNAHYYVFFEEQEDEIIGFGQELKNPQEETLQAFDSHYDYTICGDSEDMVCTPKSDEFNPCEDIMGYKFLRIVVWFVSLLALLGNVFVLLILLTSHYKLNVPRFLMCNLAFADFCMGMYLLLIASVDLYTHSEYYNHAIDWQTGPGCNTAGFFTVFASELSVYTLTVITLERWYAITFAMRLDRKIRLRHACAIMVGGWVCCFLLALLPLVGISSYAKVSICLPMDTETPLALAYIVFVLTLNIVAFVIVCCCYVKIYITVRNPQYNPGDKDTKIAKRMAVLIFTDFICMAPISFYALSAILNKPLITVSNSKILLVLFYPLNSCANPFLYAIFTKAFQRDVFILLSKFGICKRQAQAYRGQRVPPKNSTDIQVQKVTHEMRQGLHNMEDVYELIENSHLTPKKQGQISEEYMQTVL
Sequence of Androgen receptor (Homo sapiens) (P10275 whole entry, looked up): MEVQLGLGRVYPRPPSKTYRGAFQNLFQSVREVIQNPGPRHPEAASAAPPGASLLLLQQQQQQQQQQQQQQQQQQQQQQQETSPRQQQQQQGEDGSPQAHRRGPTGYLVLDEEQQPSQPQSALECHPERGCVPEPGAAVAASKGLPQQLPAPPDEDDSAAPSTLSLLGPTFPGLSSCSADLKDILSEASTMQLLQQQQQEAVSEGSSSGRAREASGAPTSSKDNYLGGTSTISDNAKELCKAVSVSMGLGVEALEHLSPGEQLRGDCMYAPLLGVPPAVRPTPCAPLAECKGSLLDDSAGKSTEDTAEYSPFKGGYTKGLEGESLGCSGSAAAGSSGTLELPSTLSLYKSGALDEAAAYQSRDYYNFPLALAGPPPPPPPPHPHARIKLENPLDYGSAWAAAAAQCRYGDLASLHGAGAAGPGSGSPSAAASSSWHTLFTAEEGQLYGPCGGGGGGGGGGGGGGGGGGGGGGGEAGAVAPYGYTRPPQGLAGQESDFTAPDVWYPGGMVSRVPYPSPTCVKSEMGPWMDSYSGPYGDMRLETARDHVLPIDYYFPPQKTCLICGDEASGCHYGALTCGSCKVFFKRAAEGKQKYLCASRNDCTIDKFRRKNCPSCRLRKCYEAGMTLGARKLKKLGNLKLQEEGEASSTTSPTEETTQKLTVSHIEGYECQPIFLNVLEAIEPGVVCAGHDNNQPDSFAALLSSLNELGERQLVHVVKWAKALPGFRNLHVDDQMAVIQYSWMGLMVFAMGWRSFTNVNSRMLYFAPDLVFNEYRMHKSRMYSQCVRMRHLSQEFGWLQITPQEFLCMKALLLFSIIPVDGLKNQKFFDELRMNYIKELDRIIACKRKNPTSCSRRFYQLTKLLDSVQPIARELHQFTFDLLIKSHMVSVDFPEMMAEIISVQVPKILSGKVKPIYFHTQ
Sequence of Thyrotropin-releasing hormone receptor (Homo sapiens) (P34981 whole entry, looked up): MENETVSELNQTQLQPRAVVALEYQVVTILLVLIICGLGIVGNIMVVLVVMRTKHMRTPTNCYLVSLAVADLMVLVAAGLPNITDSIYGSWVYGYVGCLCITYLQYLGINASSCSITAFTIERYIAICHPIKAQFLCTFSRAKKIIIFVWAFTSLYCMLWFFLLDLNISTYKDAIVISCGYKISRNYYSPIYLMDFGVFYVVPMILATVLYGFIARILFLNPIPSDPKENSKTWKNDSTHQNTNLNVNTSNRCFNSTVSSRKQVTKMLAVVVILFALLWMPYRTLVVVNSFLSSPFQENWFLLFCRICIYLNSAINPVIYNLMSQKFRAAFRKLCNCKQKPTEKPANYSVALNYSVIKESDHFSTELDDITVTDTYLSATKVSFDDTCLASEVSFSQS
Sequence of Estrogen receptor beta (Homo sapiens) (Q92731 whole entry, looked up): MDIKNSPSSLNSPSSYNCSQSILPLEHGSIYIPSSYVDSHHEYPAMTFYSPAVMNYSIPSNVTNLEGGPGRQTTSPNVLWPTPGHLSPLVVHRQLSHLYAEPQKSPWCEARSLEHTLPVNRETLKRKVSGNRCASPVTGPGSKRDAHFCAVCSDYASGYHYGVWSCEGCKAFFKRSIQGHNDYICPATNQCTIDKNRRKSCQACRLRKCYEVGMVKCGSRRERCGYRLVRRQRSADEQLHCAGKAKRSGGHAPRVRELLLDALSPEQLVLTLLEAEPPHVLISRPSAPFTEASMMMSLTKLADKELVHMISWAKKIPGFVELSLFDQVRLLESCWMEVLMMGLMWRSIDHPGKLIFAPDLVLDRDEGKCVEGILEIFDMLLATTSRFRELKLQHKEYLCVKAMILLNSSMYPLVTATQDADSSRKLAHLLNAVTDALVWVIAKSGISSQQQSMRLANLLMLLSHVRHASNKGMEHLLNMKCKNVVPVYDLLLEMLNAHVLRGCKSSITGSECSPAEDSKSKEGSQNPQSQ

| Compound | Potency [1] | outcome [2] | Potency [3] | Potency [4] | Potency [5] | Potency [6] | Potency [7] | Potency [8] | Potency [9] | Potency [10] | Potency [11] | Potency [12] | Potency [13] | Potency [14] | Potency [15] | Potency [16] | outcome [17] | Potency [18] | Potency [19] | Potency [20] |
| --- | --- | --- | --- | --- | --- | --- | --- | --- | --- | --- | --- | --- | --- | --- | --- | --- | --- | --- | --- | --- |
| C1COC(NC(C2CC2)C2CC2)=N1 | inactive | inactive | inactive | inactive | inactive | inactive | inactive | inactive | inactive | inactive | inactive | inactive | inactive | inactive | inactive | inactive | inactive | inactive | inactive |  |
| OCC(CO)N[C@H]1C[C@](O)(CO)[C@@H](O)[C@H](O)[C@H]1O | inactive | inactive | inactive | inactive | inactive | inactive | inactive | inactive |  | inactive | inactive | inactive | inactive | inactive | inactive | inactive | inactive | inactive | inactive | inactive |
| COC(=O)c1cccc(C(=O)OC)c1 | inactive | inactive | inactive | inactive | inactive | inactive | inactive |  |  | inactive | inactive | inactive | inactive | inactive | inactive | inactive | inactive | inactive | inactive | inactive |
| CCCCOCCOC(=O)c1ccccc1C(=O)OCCOCCCC | 26.7 µM (active) | inactive | inactive | inactive | inactive | inactive | inactive | inactive |  | inactive | inactive |  | inactive | inactive | inactive | inactive | inactive | inactive |  |  |
| O=C(O)Cn1cnnn1 | inactive | inactive | inactive | inactive | inactive | inactive | inactive | inactive | inactive | inactive | inactive | inactive | inactive |  | inactive | inactive | inactive | inactive |  | inactive |
| CN1C(=O)c2ccc([N+](=O)[O-])cc2C1=O | inactive | inactive | inactive | inactive | inactive | inactive | inactive | inactive | inactive | inactive |  |  | inactive | inactive | inactive | inactive | inactive | inactive | inactive | inactive |
| CC(C)CCOCc1ccccc1 | inactive | inactive | inactive | inactive | inactive | inactive | inactive | inactive | inactive | inactive | inactive |  |  | inactive | inactive | inactive | inactive | inactive | inactive | inactive |
| Oc1ccc(Cl)cc1Cc1cc(Cl)ccc1O | 15.6 µM (active) and 21.7 µM (active) | inactive | 17.5 µM (active) and 19.3 µM (active) and 23.7 µM (active) | 39.3 µM (active) and 27.3 µM (active) and 29.8 µM (active) | 49.4 µM (active) and 48.6 µM (active) and 18.8 µM (active) | 27.8 µM (active) and 27.3 µM (active) | inactive | inactive |  | 43.3 µM (active) | inactive |  | inactive | 69.8 µM (active) |  | inactive | inactive | inactive | inactive | inactive |
| CCN(CC)C(=O)Nc1ccc(OCC(O)CNC(C)(C)C)c(C(C)=O)c1 (configuration not stated) | inactive | inactive | inactive | inactive | inactive | inactive | inactive | inactive | inactive | inactive | inactive | inactive | inactive | inactive | inactive | inactive | inactive | inactive | inactive | inactive |
| OCCN1CCNCC1 | inactive | inactive | inactive | inactive | inactive | inactive | inactive | inactive |  | inactive | inactive |  | inactive | inactive | inactive | inactive | inactive | inactive | inactive |  |
| CO[Si](OC)(OC)c1ccccc1 | inactive | inactive | inactive | inactive | inactive | inactive | inactive | inactive | inactive | inactive | inactive |  | inactive | inactive | inactive | inactive | inactive | inactive | inactive |  |
| COC(=O)/C=C/c1ccccc1 | inactive and 21.7 µM (active) | inactive | inactive | inactive | inactive | inactive | inactive | inactive | inactive | inactive | inactive | inactive | inactive | inactive | inactive | inactive | inactive | inactive | inactive |  |
